From PubChem
ClpP mod – qHTS Assay for Activators of ClpP | Potency, µM (titrated, usually from 57.5 µM), inactives show at the highest dose activity change, negative = active | ATP-dependent Clp protease proteolytic subunit (Bacillus subtilis (strain 168)), P80244 | 340,000 compounds, 1.9% hits | purified B. subtilis ClpP, FRET peptide cleavage, 20 min; active = well fitted falling curve with a large enough effect; inconclusive = small, poorly fitted or top-dose-only effect; inactive = no such curve, though single readings can be large or run the other way; also: potency is read from the fitted curve at half-maximal effect; the source files actives as falling curves though it sought activators and does not explain the sign; nearly all actives have a fitted effect of over 65% in size
Target sequence (P80244 whole entry, looked up): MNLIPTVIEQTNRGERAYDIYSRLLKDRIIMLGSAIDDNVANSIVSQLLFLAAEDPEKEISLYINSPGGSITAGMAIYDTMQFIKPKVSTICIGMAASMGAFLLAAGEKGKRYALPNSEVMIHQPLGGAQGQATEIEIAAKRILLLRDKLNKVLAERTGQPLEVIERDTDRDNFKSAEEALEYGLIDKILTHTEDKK
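ClpP 10 microg/mL final, pH 8 Tris/KCl buffer with BSA, glycerol, Tween-20; compound pinned in; FRET-FV substrate; RT 20 min; Ex320/Em430; ΔFRET vs ADEP 5.8 microM, DMSO, no enzyme.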
DRD3 antagonist – blocks the human D3 dopamine receptor | P35462 | max response, negative = inhibition, % | D3R cells, DiscoveRx beta-arrestin luminescence, antagonist mode; stronger effect = lower value | AID 652054 | 360,000 compounds, 2.5% hits; in the data active = max response below about -50%; inconclusive = no clear call, values can overlap the other calls; also: % is scaled to controls: 0 for no effect and ±100 for the full control effect
Target sequence (P35462 whole entry, looked up): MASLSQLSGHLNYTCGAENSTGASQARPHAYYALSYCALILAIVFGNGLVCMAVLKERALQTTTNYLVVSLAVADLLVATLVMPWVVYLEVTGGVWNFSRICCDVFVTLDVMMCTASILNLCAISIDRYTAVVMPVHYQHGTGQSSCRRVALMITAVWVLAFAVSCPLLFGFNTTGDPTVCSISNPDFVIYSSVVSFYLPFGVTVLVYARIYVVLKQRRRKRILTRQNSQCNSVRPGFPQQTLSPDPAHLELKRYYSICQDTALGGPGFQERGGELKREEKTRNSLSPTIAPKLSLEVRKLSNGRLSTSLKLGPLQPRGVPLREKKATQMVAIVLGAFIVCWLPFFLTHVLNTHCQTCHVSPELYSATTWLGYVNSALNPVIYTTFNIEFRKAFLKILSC
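Cells plated overnight at 1500 cells/well, then exposed to library compounds with dopamine controls for 90 minutes at 37 degrees C. DiscoveRx reagent added for 30–60 minutes at room temperature; luminescence read, quantitative HTS format.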
TDP1 cell CPT – growth inhibition of DT40 Tdp1-/-;hTDP1 cells with camptothecin (screen for TDP1 inhibitors); AID 686979; 420,000 compounds, 12% hits; Potency, µM (doses to about 46.2 µM), for inactives: at the top dose activity change, negative = growth inhibition, most hits filed as inhibitors; chicken DT40 Tdp1-/-;hTDP1 cells + 20 nM CPT, ATP luminescence, 48 h; also: potency is read from the fitted curve at half-maximal effect; % is scaled to controls: 0 for no effect and ±100 for the full control effect; nearly all actives have a fitted effect of over 55% in size
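Cell growth measured by CellTiter-Glo luminescence after a minimum 48 h, 37 C compound exposure with 20 nM CPT in Tdp1-knockout DT40 cells stably expressing hTDP1, seeded 400/well; qHTS titration format.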
IL-1B inflam inh – inhibitors of inflammasome signaling (IL-1 beta secretion). THP-1 LPS/ATP IL-1B secretion, AlphaLISA, 16 h; stronger effect = lower value. activity change, % at 57.5 µM. 360,000 compounds, 4.7% hits. AID 743279; in the data active = activity change below about -50%; inconclusive = mostly about -30% to -49%; also: % is scaled to controls: 0 for no effect and ±100 for the full control effect
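THP-1 cells pretreated 1 hr with compounds (up to 57.5 uM final), then stimulated with LPS (250 ng/mL final) plus ATP (1.25 mM final); secreted IL-1B measured by AlphaLISA after 16 hr, decreased signal indicating inhibition.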
DRD3 agonist – activates the human D3 dopamine receptor | D3R DiscoveRx beta-arrestin cells, luminescence, 90 min | max activation, % | 410,000 compounds, 0.58% hits; in the data active = max activation above about 30%; also: 0% is about no effect
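Agonist mode: compounds and dopamine controls were applied to plated cells for 90 min at 37 degrees C after an overnight attachment at 1500 cells/well. Luminescent read-out followed 30 - 60 minutes at room temperature with DiscoveRx detection reagent.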
DT40 TDP1 no CPT – qHTS for Inhibitors of human tyrosyl-DNA phosphodiesterase 1 (TDP1): qHTS in cells in absence of CPT; Potency, µM (titrated, usually from 46.2 µM), for the others: at the top dose activity change, negative = growth inhibition, actives largely listed as inhibitors; 420,000 compounds, 15% hits; DT40 Tdp1-/- hTDP1 cells, no CPT, ATP luminescence, 48 h; AID 686978, 2013; also: potency is read from the fitted curve at half-maximal effect; % is scaled to controls: 0 for no effect and ±100 for the full control effect; nearly all actives have a fitted effect of over 55% in size
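Growth of hTDP1-complemented DT40 Tdp1-knockout cells is measured by ATP luminescence after at least 48 hr compound exposure at 37 °C, with DMSO substituting for the 20 nM CPT used in the parallel screen.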
* = called active by the depositor; ? = inconclusive; . = no result shown. Hits are enriched below; roughly 21% of the tested compounds scored in any of these assays. Unless noted, calls follow the shape of the dose curve; as a rule, active = well fitted inhibition curve with a large enough effect; inconclusive = small, poorly fitted or top-dose-only effect; inactive = flat fitted curve, though single readings scatter.

SMILES	ClpP mod	DRD3 antagonist	TDP1 cell CPT	IL-1B inflam inh	DRD3 agonist	DT40 TDP1 no CPT
Cc1ccnc(NC(c2cc(C)ccc2O)c2ccc3cccnc3c2O)c1 (centres undefined)	1.2%	.	?	.	3.4	10.3µM*
CC1CCC(NC(=O)c2ccc3c(c2)N(Cc2ccccc2F)C(=O)c2ccccc2S3)CC1 (centres undefined)	-1.4%	.	?	.	-2.3	?
CC(C)(C)n1[nH]c2c3c(ccc2c1=O)C(=O)c1ccccc1C3=O	-0.2%	-17.0	8.2µM*	-0.2	-1.0	7.31µM*
Cc1c(C(=O)NN2CCOCC2)nn(-c2ccc(Cl)cc2Cl)c1-c1ccc(I)cc1	.	.	-3.8%	.	.	0.9%
COc1cc(/C=C2\SC(=S)N(NC(=O)c3ccccc3O)C2=O)ccc1O	.	-15.7	?	23.2	-3.2	25.9µM*
COc1ccc(-c2cnc3c(NC(C)=O)cc(-c4cccc(NS(C)(=O)=O)c4)cn23)cc1OC	-13.8%	37.1	20.6µM*	-24.2	1.4	23.1µM*
O=C(Cn1cc(SCc2ccc(F)cc2)c2ccccc21)N1CCOCC1	2.82µM*	?	?	0.0	8.3	16.4µM*
Cc1ccccc1-n1c(SCC(=O)c2c(N)n(C)c(=O)n(C)c2=O)nc2sc3c(c2c1=O)CCCC3	-4.7%	2.9	18.4µM*	9.6	1.3	23.1µM*
COCCNC(=S)N/N=C(\C)c1ccc(O)cc1	-0.4%	-3.3	?	7.7	-6.8	?
COc1ccc(N(CC(=O)Nc2cc(Cl)ccc2OC)C2=NC3CS(=O)(=O)CC3S2)cc1 (centres undefined)	0.9%	10.9	-13.9%	-22.7	4.2	-4.1%
CCCCc1nc2sc3c(SCCN(C)C)ncnc3c2c2c1CCC2	.	5.8	?	.	0.8	?
Cc1ccccc1C(=O)N1c2ncnn2C2(CCCCC2)[C@@H]2CCCC[C@@H]21	-4.1%	.	?	.	-8.9	?
CCOC(=O)c1cc(-c2ccccc2)nc2nc(N(CC)CC)sc12	.	28.1	-2.7%	-53.9*	9.2	?
COc1ccccc1C(=O)Nc1cccc2nc(C)ccc12	-1.0%	14.8	14.0%	-10.0	-1.2	1.5%
CCS(=O)(=O)c1ncc(Cl)c(C(=O)Nc2c(C(=O)Nc3cccc(C)c3)oc3ccccc23)n1	-7.0%	.	1.03µM*	.	6.2	0.731µM*
CN(Cc1ccccc1)C(=O)c1ccc2c(c1)N(Cc1ccccc1F)C(=O)c1ccccc1S2(=O)=O	-3.6%	.	?	.	-9.4	9.2µM*
Cc1cc2oc(=O)cc(-c3ccccc3)c2c(C)c1-c1ccc(N(C)C)cc1	-0.2%	2.1	?	13.3	-4.3	?
Cc1cc(C)c(S(=O)(=O)N2CCN(C(=O)c3ccc4c(c3)OCO4)CC2)c(C)c1	0.6%	14.7	-20.4%	-60.0*	20.0	?
Cc1ccc(C)c(C(=O)N2CCC(C3(c4ccccn4)NC(=O)N(CC4CCCO4)C3=O)CC2)c1 (centres undefined)	.	.	7.9%	.	.	-8.1%
Cc1ccc(NC(=O)CSc2nnc3n2CCCCC3)cc1S(=O)(=O)N1CCOCC1	-4.9%	-5.4	-6.7%	9.8	0.9	-14.3%
Cc1ccc(S(=O)(=O)Nc2nc3n(n2)C(c2ccc(F)cc2)C=C(c2ccccc2)N3)cc1 (centres undefined)	4.4%	.	?	.	39.3*	?
CC(C)CNS(=O)(=O)c1cc(C(=O)OCC(=O)c2ccc3c(c2)OCCO3)c(Cl)cc1Cl	.	5.9	-21.1%	-239.7*	0.2	?
N#C/C(=C\c1ccc(O)c(O)c1)C(=O)NCCc1ccccc1	0.4%	-22.7	?	34.1	8.0	?
O=C(Cn1c2[n+](c3ccccc31)CC(O)CS2)c1ccccc1 (centres undefined)	3.16µM*	5.7	20.6%	25.7	-0.2	-1.1%
COc1ccc(C(NC(=O)C2CCN(C/C=C/c3ccc(OC(C)=O)c(OC)c3)CC2)c2ccccn2)cc1 (centres undefined)	-2.7%	-14.4	?	-17.3	-18.4	20.6µM*
SMILES	ClpP mod	DRD3 antagonist	TDP1 cell CPT	IL-1B inflam inh	DRD3 agonist	DT40 TDP1 no CPT
Cc1sc(NC(=O)C2CCCCC2C(=O)O)c(C(N)=O)c1-c1ccccc1 (centres undefined)	-15.3%	-13.3	-17.6%	5.8	-4.7	-22.2%
O=C(c1sc2cc([N+](=O)[O-])ccc2c1Cl)N1CCCCC1	-0.4%	?	-2.4%	?	-27.7	?
CC(=O)N1CCN(C(=O)c2ccc(-n3c(C)ccc3C)cc2)CC1	7.4%	-3.9	?	-66.5*	-1.2	-66.2%
Cc1csc(NC(=O)CSCc2c(C)noc2C)n1	.	0.3	-19.6%	4.7	-5.3	-21.4%
Cc1ccc(/C=N\NC(=O)Cc2noc3ccccc23)cc1	.	52.3	-6.5%	10.4	1.7	-12.9%
Cc1cccc(OCc2n[nH]c(=S)n2C2CCCCC2)c1	-0.8%	-10.3	23.1µM*	20.8	-8.6	?
CC1CCN(c2cc(C#N)c(C#N)cc2[N+](=O)[O-])CC1	0.2%	7.9	-18.4%	12.3	1.1	-9.9%
CCOC(=O)[C@]12CCC=C1N(Cc1ccccc1)C(=O)[C@H](CC(=O)N1CCN(C(=O)c3ccco3)CC1)C2	-7.7%	-6.1	-7.4%	4.3	-0.4	-14.6%
Oc1ccc(CCNc2c3ccccc3nc3ccccc23)cc1O	.	10.3	1.16µM*	-99.3*	124.0*	1.46µM*
N#CCC1c2ccccc2CCN1C(=O)Nc1cccc(C(F)(F)F)c1 (centres undefined)	1.9%	-15.1	?	-19.5	-32.8	?
Cc1ccccc1-c1noc(CCC(=O)Nc2cccc(C)c2C)n1	3.4%	.	-10.3%	.	-5.1	16.4µM*
CC1CN(S(=O)(=O)c2cc(C(=O)N3CCCCC3C)ccc2Cl)CC(C)O1 (centres undefined)	-0.2%	-21.6	-78.3%	37.2	-8.0	1.84µM*
Cc1nn(Cc2ccccc2Cl)c(C)c1NC(=O)c1cc(-c2ccc(F)cc2)on1	-0.5%	29.4	?	20.1	16.9	-21.3%
COc1ccc(C(=O)c2ccc(Cl)cc2)c(OC)c1OC	0.1%	-1.1	-1.6%	6.3	5.2	?
Cc1cccc(-c2nc(CN3CCCC(C(=O)NC4CCCCCC4)C3)c(C)o2)c1 (centres undefined)	0.2%	-12.5	20.6µM*	-65.7*	1.3	18.4µM*
COc1cccc(NC(=O)Nc2nnc(N3C(C)CCCC3C)s2)c1 (centres undefined)	.	6.5	?	41.2	7.4	18.4µM*
COc1ccc(OC)c2sc(N(CCN(C)C)C(=O)/C=C/c3cccs3)nc12	.	-20.0	?	-103.1*	-20.0	?
